Screening data (PubChem BioAssay)
Sampled rows, rich in hits. Any-hit rate of the full collection: about 4.3%.
KKLEB tox = cytotoxicity in KKLEB CF airway cells, primary screen, cytotoxicity control for CF NF-kB inhibitor project, cell-based, uHTS, fluorescence assay plates; KKLEB CF airway cells viability, ATPlite luminescence, overnight; hits give low values; cells stimulated with P. aeruginosa culture filtrate; activity change (cytotoxicity), % at 5 µM; actives 0.36% (n = 360,000);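 active means corrected activity change at or below -50% at 5 µM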
Peg3 prom inh = Peg3 promoter-driven luciferase inhibitors, primary screen, cell-based, HeLa, luciferase luminescence; inhibition, % at 20 µM; HeLa PEG-Prom luciferase reporter, overnight; actives 1.7% (n = 360,000); AID 588405, 2011;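 active means inhibition of at least 50% at 20 µM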
CF NFkB inh = inhibitors of PAF-induced NF-kB signaling, primary screen, cell-based, GFP fluorescence, uHTS. KKLEB NF-kB-GFP reporter, GFP fluorescence overnight. inhibition, % at 5 µM. actives 0.86% (n = 360,000). AID 588850, 2011;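 active means at least 50% inhibition at 5 µM, scaled per plate between neutral and stimulator controls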;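 further: PAF is a Pseudomonas aeruginosa culture filtrate used as stimulus; plate controls were PAF-stimulated DMSO wells for no effect and unstimulated DMSO wells for full effect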
CHOP inhibitor = inhibitors of CHOP promoter induction, primary screen, cell-based, unfolded protein response, luciferase reporter; inhibition, % at 10 µM; actives 3.8% (n = 220,000); CHO-K1 CHOP-promoter luciferase, tunicamycin-induced, 15-18 h; AID 2732, 2010;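 active means compounds that reduced the stress-induced luciferase reporter signal by more than about 70% of percent inhibition, limit read from the data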;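 further: 0% = tunicamycin plus vehicle and 100% = wells without tunicamycin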
TRPM1 prom inh = inhibitors of MITF-dependent TRPM1 promoter reporter, primary screen, cell-based, SK-MEL-5, single point, luciferase. actives 0.83% (n = 330,000). SK-MEL-5 TRPM1 promoter luciferase, 24 h. inhibition, % at 12.5 µM;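 active means mean inhibition across replicates of 60% or more, whatever share of single replicates reaches that level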
HIF-2a block = HIF-2a reporter inhibitors, primary screen, luminescence, 786-0 RCC cells | 786-0 RCC cells HIF-2a reporter, luciferase luminescence, overnight | inhibition, % at 18.8 µM | actives 0.72% (n = 360,000) | AID 624352, 2012;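 active means inhibition of the luminescence signal of 40% or more relative to plate controls, in a single-dose primary screen at 18.75 µM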
Mdm2 MdmX conf = retested Mdm2-MdmX interaction blockers, confirmation, cell-based, luminescence, single concentration, set 2; shares compounds with HIF-2a block; AID 504601, 2011; actives 99% (n = 740); inhibition, % at 8 µM; SaOS-2 split-luciferase Mdm2/MdmX complementation;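 active means mean inhibition of the luminescence signal across two replicates at or above 26 percent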
Target sequence (O15151 whole entry, looked up): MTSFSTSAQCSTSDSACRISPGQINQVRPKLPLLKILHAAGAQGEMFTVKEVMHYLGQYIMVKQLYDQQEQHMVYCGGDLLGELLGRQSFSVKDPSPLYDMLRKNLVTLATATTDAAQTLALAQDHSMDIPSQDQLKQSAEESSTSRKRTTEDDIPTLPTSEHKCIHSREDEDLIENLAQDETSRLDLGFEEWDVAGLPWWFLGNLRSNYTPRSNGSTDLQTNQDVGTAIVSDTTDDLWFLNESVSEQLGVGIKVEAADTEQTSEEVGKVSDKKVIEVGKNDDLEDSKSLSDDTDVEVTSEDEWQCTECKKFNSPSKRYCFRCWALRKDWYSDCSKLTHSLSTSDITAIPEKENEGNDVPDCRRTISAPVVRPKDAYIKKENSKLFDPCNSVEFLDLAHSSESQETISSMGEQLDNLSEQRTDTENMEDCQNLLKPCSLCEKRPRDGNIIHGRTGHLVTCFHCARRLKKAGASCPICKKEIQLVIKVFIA
Target sequence (Q00987 whole entry, looked up): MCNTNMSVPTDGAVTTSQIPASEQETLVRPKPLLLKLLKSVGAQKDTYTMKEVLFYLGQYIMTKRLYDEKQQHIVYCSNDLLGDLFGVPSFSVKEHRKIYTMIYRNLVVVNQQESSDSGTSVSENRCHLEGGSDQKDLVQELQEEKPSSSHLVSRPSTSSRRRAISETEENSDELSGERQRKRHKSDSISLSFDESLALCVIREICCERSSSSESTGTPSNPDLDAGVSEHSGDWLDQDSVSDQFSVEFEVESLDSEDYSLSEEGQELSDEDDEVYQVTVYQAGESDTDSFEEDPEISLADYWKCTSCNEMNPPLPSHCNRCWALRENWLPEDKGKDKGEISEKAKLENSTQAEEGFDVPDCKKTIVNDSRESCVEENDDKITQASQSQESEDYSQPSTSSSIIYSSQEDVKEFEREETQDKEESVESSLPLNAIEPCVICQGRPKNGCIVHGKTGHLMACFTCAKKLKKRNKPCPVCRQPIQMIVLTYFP
HIF-2a inh conf = HIF-2a reporter inhibitor retest, confirmation, luminescence, 786-0 RCC cells. HIF-2a luciferase reporter luminescence, overnight. actives 56% (n = 1,800). shares compounds with HIF-2a block. inhibition, % at 18.8 µM;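 active means mean inhibition across four replicates of at least 40 percent at the single tested concentration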
HIF-1a counter = HIF-1a luciferase reporter signal reduction – MiaPaCa-2 cells, single concentration, counter-screen for HIF-2a inhibitor project, confirmation; MiaPaCa-2 HIF-1a luciferase reporter, desferoxamine, overnight; actives 72% (n = 1,800); shares compounds with HIF-2a block; inhibition, % at 18.8 µM; AID 651589, 2012;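 active means mean inhibition of the reporter signal across four replicates at the single tested dose of 50% or more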
* = called active by the depositor; / = not tested or not shown.

SMILES | KKLEB tox | Peg3 prom inh | CF NFkB inh | CHOP inhibitor | TRPM1 prom inh | HIF-2a block | HIF-2a inh conf | HIF-1a counter | others
O=C(Nc1ccc(F)cc1F)C1CCCN(c2ncnc3c2nc2n3CCCCC2)C1 (stereo not given) | -23 | 28 | -2 | / | 2 | 19 | / | /
CC(C)(C)c1ccc(-c2noc(CCC(=O)NCc3ccco3)n2)cc1 | -5 | -189 | 5 | 85* | 83* | 85* | 92* | -45
Cc1cccc(CS(=O)(=O)c2nnc([C@H](Cc3ccccc3)NC(=O)OC(C)(C)C)o2)c1 | -22 | 106* | 69* | 115* | 75* | 8 | / | / | Mdm2 MdmX conf=103*
O=C(C(=O)N1CCN(Cc2ccc3c(c2)OCO3)CC1)c1c[nH]c2ccccc12 | 3 | -14 | 10 | / | 18 | 6 | / | /
COc1cccc(NC(=O)[C@H](C)NC(=O)C2CCN(S(=O)(=O)c3ccc(C)cc3)CC2)c1 | 5 | 2 | -2 | 5 | 8 | -6 | / | /
CCCCC(=NCCc1c(C)[nH]c2ccc(OC)cc12)C1=C(O)CC(c2ccccc2)CC1=O (stereo not given) | 0 | 28 | 36 | 45 | 25 | 41* | 23 | 65*
CN(C)C(=O)/N=N/C(=O)N(C)C | / | / | / | -12 | / | / | / | /
CC(NC(=O)c1cc(F)c(F)cc1Cl)C1CC2CCC1C2 (stereo not given) | 5 | 6 | 15 | / | -11 | 1 | / | /
CCOC(=O)C1=C(C)c2ccccc2OC1(C(=O)OCC)C(C)C (stereo not given) | 8 | -6 | 6 | / | -2 | 10 | / | /
COc1cccc(CNC(=O)COC(=O)c2nc(Cl)c(Cl)c(Cl)c2Cl)c1 | -16 | 90* | 30 | / | 33 | 58* | 32 | 9
O=C(N/N=C\c1c(O)ccc2ccccc12)c1ccc(S(=O)(=O)N2CCCCC2)cc1 | -35 | 64* | 9 | 65 | 76* | 29 | / | / | Mdm2 MdmX conf=87*
O=C(NC1CC1)C1CCN(S(=O)(=O)c2ccc(Cl)c([N+](=O)[O-])c2)CC1 | 9 | 41 | -6 | / | 75* | 22 | / | / | Mdm2 MdmX conf=102*
COC(=O)c1ccccc1NCc1cc(=O)oc2cc(O)c(O)cc12 | -11 | 26 | -8 | / | -5 | 34 | / | /
Cc1cccc([C@@H]2[C@@H]3C(=O)N(Cc4ccccc4)C(=O)[C@@H]3[C@]3(Cc4ccc(Cl)cc4)C(=O)N(c4ccc(Br)cc4)C(=O)N23)c1 | -12 | 7 | 5 | / | -6 | 6 | / | / | Mdm2 MdmX conf=102*
O=C(Nc1cc(Cl)ccc1C(=O)O)c1ccc(CN2C(=O)c3ccccc3C2=O)cc1 | 3 | 18 | 7 | / | -4 | 14 | / | /
CC1CCC(C(C)C)C(OC(=O)Cn2c(-c3ccc(F)cc3)[n+](C)c3ccccc32)C1 (stereo not given) | -54* | 62* | 50 | 11 | 80* | -6 | / | / | Mdm2 MdmX conf=99*
O=[N+]([O-])c1ccc(/C=N/NC(=S)Nc2ccc(Cl)cc2Cl)s1 | 0 | 60* | -2 | -24 | 40 | -29 | / | / | Mdm2 MdmX conf=84*
COc1ccc(C(NC(C)=O)c2cc(Cl)c3cccnc3c2O)cc1OC (stereo not given) | -4 | 38 | 14 | 41 | 40 | 2 | / | /
NC(=O)NC(CC(=O)NNC(=O)c1cccs1)c1ccc(Cl)cc1 (stereo not given) | 4 | 6 | 4 | / | -2 | 15 | / | /
Cc1[nH]nc(-c2ccc(O)cc2O)c1Oc1ccccc1 | -2 | 27 | -3 | 20 | 10 | -12 | / | /
O=C(CC[C@H]1O[C@@H](n2ccc(=O)[nH]c2=O)[C@H](O)[C@@H]1O)NCCCc1ccccc1 | -8 | -1 | 15 | / | / | 7 | / | /
Cc1ccc(C)c(OCCC(=O)OCC(=O)N2CCN(S(=O)(=O)c3ccc(Cl)cc3)CC2)c1 | 0 | 8 | 37 | / | -7 | 18 | / | /
O=C(CCl)N=c1sccn1Cc1ccc(Cl)cc1Cl | -85* | 24 | 90* | -212 | 19 | 17 | / | / | Mdm2 MdmX conf=103*
CC(C)C(=O)NC(c1cccc([N+](=O)[O-])c1)c1ccc2cccnc2c1O (stereo not given) | -9 | 63* | 8 | / | 62* | 20 | / | / | Mdm2 MdmX conf=88*
O=C([C@H]1O[C@@H](n2ccc(=O)[nH]c2=O)[C@H](O)[C@@H]1O)N1CCN(c2ccc(Cl)cn2)CC1 | -15 | 5 | -25 | / | / | 12 | / | /
SMILES | KKLEB tox | Peg3 prom inh | CF NFkB inh | CHOP inhibitor | TRPM1 prom inh | HIF-2a block | HIF-2a inh conf | HIF-1a counter | others
COc1ccc(NC(=O)CN(C)C(=O)CCc2ccccc2)cc1 | -1 | 1 | 2 | / | -1 | -2 | / | /
O=C(Nc1ccc2nc3n(c(=O)c2c1)CCCCC3)c1c(F)ccc([N+](=O)[O-])c1F | -87* | 108* | 87* | / | 97* | 88* | 98* | 96* | Mdm2 MdmX conf=103*
O=S(=O)(c1ccc2c(c1)C(=NO)c1cc(S(=O)(=O)N3CCCCC3)ccc1-2)N1CCCCC1 | -106* | 86* | 100* | / | 88* | 87* | 82* | 103*
CCC(=O)Nc1cccc(C(=O)c2ccc(C)c(C)c2)c1 | -7 | -20 | -3 | 32 | -11 | 45* | 65* | 15
Cc1cc(C)c(C(=O)/C=C/c2cccc3ccccc23)c(=O)[nH]1 | -26 | 96* | 44 | -10 | 87* | 85* | 92* | 105* | Mdm2 MdmX conf=103*
Cc1ccc(C(=O)COc2ccc3c(C)cc(=O)oc3c2)cc1 | 7 | -69 | -1 | / | -11 | -84 | / | /
S=C(c1ccc(-c2ccccc2)cc1)N1CCOCC1 | -11 | 23 | 2 | / | -11 | 86* | 89* | 54*
Cn1c(-c2ccccc2)c(CCO)c2ccccc21 | -5 | -3 | 7 | 24 | 1 | -1 | / | /
NC1=NC[C@@H](CC2CCCCC2)N1CCc1cc(C(F)(F)F)cc(C(F)(F)F)c1 | 4 | 94* | 15 | / | 99* | -27 | / | / | Mdm2 MdmX conf=103*
Cc1c(CCC(=O)NCCC(=O)O)c(=O)oc2c(C)c3oc4c(c3cc12)CCCC4 | 4 | -38 | 5 | / | 9 | 56* | 65* | 37
CCOc1ccc(/C=C(\C)C(=O)c2c(C)cc(C)[nH]c2=O)cc1 | -2 | 6 | 13 | / | 8 | 23 | / | /
Cc1c(C(=O)N2CCC(C(N)=O)CC2)oc2ccc(Br)cc12 | 6 | -240 | -6 | / | -22 | -84 | / | /
